Laboratory results taken from PubChem BioAssay AID1159580 (chemical genetic matrix, 2015).
Several values for one entry are separate records, joined by “and”; a condition that tells them apart may be missing. Equal entries are not always repeated. The campaign covered roughly 5,500 compounds. About 2,000 (36%) were called active. Roughly 18% stayed inconclusive and do not appear here. Rule as the data show it: active = normalized growth mostly below about 0.91 (no sharp cut-off); inconclusive = no clear call, values can overlap the other calls; inactive = mostly above about 0.92. The list shows a part of the results.

Experiment: chemical genetic growth profiling, strain panel (AID 1159580);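 also: tested at 20 µM; growth read once vehicle control cultures reached saturation at 30 °C; 1 = growth at the plate median or of vehicle wells; lower values mean less growth of the strain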
Conditions: S. cerevisiae deletion strains, growth OD

Measured: normalized growth

Cc1ccccc1N1C(=O)c2cc(S(N)(=O)=O)c(Cl)cc2NC1C (stereo not drawn)
inactive: locus YAL013W, strain DEP1, hits give low values 0.989 | locus YAL021C, strain ccr4, hits give low values 1 | locus YAL026C, strain drs2, hits give low values 0.983 | locus YAL030W, strain snc1, hits give low values 0.991 | locus YBL061C, strain skt5, hits give low values 0.987 | locus YBR009C, strain hhf1, hits give low values 1 | locus YBR021W, strain FUR4, hits give low values 0.968 | locus YBR023C, strain chs3, hits give low values 0.989 | locus YBR171W, strain sec66, hits give low values 0.963 | locus YBR229C, strain ROT2, hits give low values 0.982 | locus YBR231C, strain swc5, hits give low values 0.987 | locus YBR279W, strain paf1, hits give low values 0.996 | locus YCL011C, strain gbp2, hits give low values 0.997 | locus YCL016C, strain dcc1, hits give low values 1.03 | locus YCL029C, strain bik1, hits give low values 0.979 | locus YCL069W, strain vba3, hits give low values 0.996 | locus YCR088W, strain abp1, hits give low values 0.978 | locus YDL005C, strain med2, hits give low values 0.96 | locus YDL035C, strain GPR1, hits give low values 1.01 | locus YDL040C, strain nat1, hits give low values 0.986 | locus YDL074C, strain BRE1, hits give low values 1.02 | locus YDL101C, strain DUN1, hits give low values 0.985 | locus YDL134C, strain PPH21, hits give low values 0.983 | locus YDL185W, strain tfp1, hits give low values 0.984 | locus YDL192W, strain arf1, hits give low values 0.98 | locus YDR001C, strain nth1, hits give low values 0.957 | locus YDR069C, strain doa4, hits give low values 0.96 | locus YDR101C, strain arx1, hits give low values 0.994 | locus YDR137W, strain rgp1, hits give low values 1 | locus YDR159W, strain sac3, hits give low values 0.973 | locus YDR162C, strain NBP2, hits give low values 0.994 | locus YDR195W, strain ref2 0.944 | locus YDR297W, strain sur2, hits give low values 1 | locus YDR318W, strain mcm21, hits give low values 0.99 | locus YDR334W, strain swr1, hits give low values 0.918 | locus YDR335W, strain msn5, hits give low values 0.973 | locus YDR388W, hits give low values 0.994 | locus YDR392W, strain spt3, hits give low values 1.01 | locus YDR502C, strain sam2, hits give low values 0.983 | locus YEL003W, strain gim4, hits give low values 0.978 | locus YEL037C, strain rad23, hits give low values 0.978 | locus YEL061C, strain CIN8 (second series), hits give low values 0.985 | locus YEL061C, strain CIN8, hits give low values 0.993 | locus YER015W, strain faa2, hits give low values 0.986 | locus YER016W, strain bim1, hits give low values 0.998 | locus YER110C, hits give low values 0.976 | locus YER111C, strain swi4, hits give low values 0.987 | locus YER155C, strain BEM2 (second series), hits give low values 0.99 | locus YER155C, strain BEM2, hits give low values 0.981 | locus YER167W, strain BCK2, hits give low values 0.981 | locus YFR010W, strain ubp6, hits give low values 0.968 | locus YGL078C, strain dbp3, hits give low values 0.981 | locus YGL086W, strain mad1, hits give low values 1.01 | locus YGL167C, strain pmr1, hits give low values 0.996 | locus YGL173C, strain kem1, hits give low values 1.01 | locus YGL227W, strain vid30, hits give low values 0.972 | locus YGL240W, strain doc1, hits give low values 0.995 | locus YGL248W, strain PDE1, hits give low values 1 | locus YGL253W, strain hxk2, hits give low values 0.972 | locus YGR135W, strain pre9, hits give low values 0.986 | locus YGR229C, strain SMI1, hits give low values 0.982 | locus YGR252W, strain gcn5, hits give low values 0.991 | locus YHR013C, strain ard1, hits give low values 1.02 | locus YHR027C, strain rpn1, hits give low values 0.991 | locus YHR030C, strain SLT2, hits give low values 0.987 and 0.961 | locus YHR079C, strain IRE1 (second series), hits give low values 0.997 | locus YHR079C, strain IRE1, hits give low values 0.966 | locus YHR094C, strain hxt1, hits give low values 0.99 | locus YHR129C, strain ARP1, hits give low values 0.988 | locus YHR142W, strain chs7, hits give low values 0.969 | locus YHR200W, strain rpn10, hits give low values 0.982 | locus YIL066C, strain RNR3, hits give low values 1.01 | locus YIL073C, strain SPO22, hits give low values 1.03 | locus YIL125W, strain kgd1, hits give low values 0.991 | locus YIR030C, strain dcg1, hits give low values 0.987 | locus YJL092W, strain hpr5, hits give low values 0.992 | locus YJL095W, strain BCK1 (second series), hits give low values 0.956 | locus YJL095W, strain BCK1, hits give low values 1.03 and 0.975 | locus YJL115W, strain asf1, hits give low values 0.965 | locus YJL129C, strain trk1, hits give low values 0.941 | locus YJL134W, strain LCB3, hits give low values 0.986 | locus YJL154C, strain vps35, hits give low values 0.961 | locus YJL164C, strain tpk1, hits give low values 1.03 | locus YJL166W, strain qcr8, hits give low values 0.978 | locus YJL168C, strain set2, hits give low values 0.992 | locus YJL187C, strain SWE1 (second series), hits give low values 1 | locus YJR043C, strain POL32, hits give low values 0.994 | locus YJR066W, strain TOR1, hits give low values 0.923
